The record followed here is PubChem BioAssay (NCATS).

Molecules are shown by their SMILES. Results filed as inconclusive are left out. Entries that show only a call come without a potency. Activity calls are given as the source filed them. Calls follow the shape of the dose curve; as a rule, active = well fitted curve in the direction sought with a large enough effect; inconclusive = small, poorly fitted or top-dose-only effect, or another doubt; inactive = no such curve, though single readings can be large; an effect the other way counts as inactive or inconclusive.

The target in assay [1] is Aldehyde dehydrogenase, mitochondrial (Homo sapiens) (UniProt P05091). The experiment in a line: qHTS for Inhibitors of the Aldehyde Dehydrogenase Family (ALDH2) Primary screen (AID 2061308). Also: nearly all actives have a fitted effect of over 55% in size. Conditions: ALDH2 enzyme inhibition qHTS, 1536-well; series mostly up to 56 µM.
In assay [2] the target is Retinaldehyde dehydrogenase 3 (Homo sapiens) (UniProt P47895). The experiment in a line: qHTS for Inhibitors of the Aldehyde Dehydrogenase Family (ALDH1A3) Primary screen (AID 2061315). To be noted: ALDH inhibition qHTS; series mostly up to 56 µM.

Regarding `O=C(Nc1ccc(-c2nc3ccccc3[nH]2)cc1)c1ccc(Oc2ccccc2)cc1`, the Potency entry in assay [1] and in assay [2] was “inactive” in each case.

Turning to `c1nc(NCCCN2CCOCC2)c2cc(-c3ccc4c(c3)OCO4)ccc2n1`, the Potency result in assay [1] and in assay [2] was “inactive” each time.

Consider `CC(C)(C)OC(=O)NCc1nnc(-c2cc3ccccc3[nH]2)s1`, for which the Potency entry in assay [1] and in assay [2] was “inactive” in each case.

Turning to `O=C(Nc1ccc2ccccc2c1)Nc1nnc(-c2ccc(F)cc2)s1`, the Potency result in assay [1] and in assay [2] was “inactive” throughout.

Consider `Cc1cc(C)nc(NC(=S)N2CCN(c3ccc(Cl)c(C(F)(F)F)c3)CC2)c1`, for which the Potency result in assay [1] and in assay [2] was “inactive” throughout.

Take `Cc1c(P(=S)(c2ccccc2)c2ccccc2)[n+]2ccccc2n1Cc1ccccc1`: the Potency entry in assay [1] and in assay [2] was “inactive” throughout.

Turning to `CC12CCC3C1C(c1c(cc(O)c(C(=O)c4ccccc4)c1O)O2)C3(C)C` (stereo unspecified), the Potency result in assay [1] and in assay [2] was “inactive” in each case.

As to `Cn1c2ccsc2c2ncn(Cc3ccccc3F)c(=O)c21`, the Potency entry in assay [1] and in assay [2] was “inactive” each time.

Turning to `O=C(CNC(=O)c1ccc([N+](=O)[O-])cc1)OC(C(=O)Nc1cc(C(F)(F)F)ccc1Cl)c1ccccc1` (stereo unspecified), the Potency result in assay [1] and in assay [2] was “inactive” in each case.

For `Cc1cc(C)c(S(=O)(=O)Nc2cccc3cccnc23)c(C)c1`, the Potency entry in assay [1] and in assay [2] was “inactive” each time.

`CNc1oc(-c2cccc3ncccc23)nc1C#N`: the Potency entry in assay [1] and in assay [2] was “inactive” in each case.

On to `CC(NCc1ccc2c(c1)nc(NC(=O)c1ccc(-c3cn[nH]c3)s1)n2CC(C)(C)O)C(C)(C)C` (stereo unspecified), for which the Potency entry in assay [1] and in assay [2] was “inactive” in each case.

With `COc1ccc(-c2nnc(NC(=O)Nc3ccc4ccccc4c3)s2)cc1OC`, the Potency result in assay [1] and in assay [2] was “inactive” in each case.

On to `COc1ccc(-c2nnc3n2N=C(c2ccc(OC)c(OC)c2)CS3)c(OC)c1`, for which the Potency entry in assay [1] and in assay [2] was “inactive” throughout.

Consider `O=S(=O)(Nc1nccs1)c1ccc(NCc2ccccc2O)cc1`, for which the Potency result in assay [1] and in assay [2] was “inactive” in each case.

For the compound `CSc1ccc(CNc2ncnc3ccc(-c4c(C)noc4C)cc23)cc1`, the Potency entry in assay [1] and in assay [2] was “inactive” each time.

With `N#Cc1cc(-c2nc(Nc3ccc(F)c(F)c3)c3ccccc3n2)ccn1`, the Potency result in assay [1] and in assay [2] was “inactive” throughout.

With `CC(=O)Nc1sc2c(c1-c1ccccc1F)CCNC2`, the Potency entry in assay [1] and in assay [2] was “inactive” each time.

For `Cc1ccc(CC(=O)Nc2nc(-c3ccc4c(c3)CCN4C(=O)c3ccccc3C)c(C)s2)cc1C`, the Potency result in assay [1] and in assay [2] was “inactive” in each case.

On to `COc1cccc(-c2nc3cc(NC(=O)c4ccc(C)c([N+](=O)[O-])c4)ccc3o2)c1`, for which the Potency entry in assay [1] and in assay [2] was “inactive” in each case.

Take `COc1ccc(C2Nc3ccccc3C(=O)N2Cc2cccs2)cc1COc1c(C)cccc1C` (stereo unspecified): the Potency entry in assay [1] and in assay [2] was “inactive” throughout.

`CCOC(=O)CCC(=O)Nc1ncnc2c1C(c1ccccc1)c1c(ccc3ccccc13)O2` (stereo unspecified): the Potency entry in assay [1] and in assay [2] was “inactive” throughout.

With `CCN(CC)CCCCn1c(-c2ccccc2)nc2c(N(CCOC)CCOC)nc(C)nc21`, the Potency entry in assay [1] and in assay [2] was “inactive” throughout.
